# Measured values as given in PubChem BioAssay (Tox21).
# Several values for one entry are separate records, joined by “and”; a condition that tells them apart may be missing. Equal entries are not always repeated. Records with an inconclusive call do not appear. Entries that show only a call come without a potency. A structure can be active in one record and inactive in another. Activity calls are given as the source filed them. Calls come from the whole dose curve; as a rule, active = well fitted cell-killing curve with a large enough effect in the repeat runs; inconclusive = weak or mixed curves, or effect the other way; inactive = no such curve, though single readings can be large or run the other way.
# Assay: qHTS assay to identify small molecule antagonists of the vitamin D receptor (VDR) signaling pathway - cell viability counter screen (AID 743225); note: nearly all actives have a fitted effect of over 50% in size
# Conditions: VDR-bla HEK293T viability, CellTiter-Glo luminescence, 16 h; series mostly up to 61 µM
# Text: U.S. Tox21 Program National Center for Advancing Translational Sciences [NCATS] NIH Chemical Genomics Center [NCGC] U.S. Environmental Protection Agency [EPA] National Institutes of Environmental Health Sciences [NIEHS] National Toxicology Program [NTP] U.S. Food and Drug Administration [FDA] Tox21 Assay Overview: The vitamin D receptor (VDR), a member of nuclear hormone receptor superfamily, plays a critical role in calcium homeostasis and bone metabolism. It is also involved in cell differentiation and growth, and thrombogenicity. To identify the compounds that inhibit VDR signaling, the VDR-UAS-bla HEK 293T cell line (Invitrogen, Carlsbad, CA, USA) containing a beta-lactamase reporter gene under the control of an upstream activator sequence (UAS) was used to screen the Tox21 10K compound library. The cytotoxicity of the Tox21 compound library against the VDR-bla cell line was tested in parallel by measuring the cell viability using CellTiter-Glo assay (Promega, Madison, WI) in the same wells.
# Tox21 Assay Protocol Summary: VDR-bla cells were dispensed at 2,000 cells/5 uL of assay medium per well into black wall/clear-bottom 1536-well plates using a Multidrop Combi (Thermo Fisher Scientific, Waltham, MA) dispenser. After the assay plates were incubated at a 37C and 5% CO2 for 4 h, 23 nL of compounds dissolved in DMSO, positive controls or DMSO only was transferred to the assay plate by a Pintool station (Kalypsys, San Diego, CA), followed by addition of 1 uL of 1-alpha, 25-Dihydroxy Vitamin D3 (3 nM, final concentration in the wells) using a Bioraptr Flying Reagent Dispenser (FRD) workstation (Beckman Coulter, Indianapolis, IN). The plates were incubated at 37C and 5% CO2 for 16 h, and then 1 uL of LiveBLAzerTM B/G FRET substrate was added using a Bioraptr FRD. The plates were incubated at room temperature for 2 h and fluorescence intensity was measured by an Envision plate reader (PerkinElmer, Shelton, CT). For cell viability readout that measures cytotoxicity, 3 ul/well of CellTiter-Glo reagent was added into the assay plates using a Bioraptr FRD. After 30 min incubation at room temperature, the luminescence intensity in the plates was measured using a ViewLux plate reader (PerkinElmer).
# Potency is the fitted concentration of half-maximal effect.
row,SMILES,Potency
1,O=[N+]([O-])c1cccc2ccccc12,inactive
2,CC(C)=CC1C(C(=O)OCc2coc(Cc3ccccc3)c2)C1(C)C (stereo not given),inactive
3,NNC(N)=S,inactive
4,C1=Cc2cccc3cccc1c23,inactive
5,CCCCC(CC)COC(=O)c1ccc(C(=O)OCC(CC)CCCC)c(C(=O)OCC(CC)CCCC)c1 (stereo not given),inactive
6,C=C(C)[C@H]1Cc2c(ccc3c2O[C@@H]2COc4cc(OC)c(OC)cc4[C@@H]2C3=O)O1,inactive
7,O=[N+]([O-])c1c(Cl)c(Cl)c(Cl)c(Cl)c1Cl,inactive
8,C#CCOS(=O)OC1CCCCC1Oc1ccc(C(C)(C)C)cc1 (stereo not given),38.9 µM (active)
9,CCC(C)(C)c1ccc(O)cc1,inactive
10,Cc1c(COC(=O)[C@@H]2[C@H](/C=C(\Cl)C(F)(F)F)C2(C)C)cccc1-c1ccccc1,inactive
11,NC(=S)Nc1ccccc1,inactive
12,CN(C)C(=O)Nc1ccc(Cl)cc1,inactive
13,OCC(O)CO,inactive
14,c1ccc(NNc2ccccc2)cc1,inactive
15,Cc1cccc(N)c1N,inactive
16,Nc1ccc(Cl)c(Cl)c1,inactive
17,Nc1c(Cl)cc([N+](=O)[O-])cc1Cl,inactive
18,O=C(NC(=O)c1c(F)cccc1F)Nc1ccc(Cl)cc1,inactive
19,Oc1cc(Cl)ccc1Cl,inactive
20,S=C1NCCN1,inactive

row,SMILES,Potency
1,CCCCN(CC)c1c([N+](=O)[O-])cc(C(F)(F)F)cc1[N+](=O)[O-],inactive
2,NNC(=S)NN,inactive
3,CC(C)C(=O)OCC(C)(C)C(OC(=O)C(C)C)C(C)C (stereo not given),inactive
4,N#CC(Br)Br,inactive
5,O=C(Nc1ccc(Br)cc1)c1cc(Br)cc(Br)c1O,1.95 µM (active)
6,CCN(CC)C(=O)SCc1ccc(Cl)cc1,inactive
7,CCC(C)c1ccc(O)cc1 (stereo not given),inactive
8,CCC(=O)O[C@H]1CC[C@H]2[C@@H]3CCC4=CC(=O)CC[C@]4(C)[C@H]3CC[C@]12C,43.6 µM (active) and inactive
9,CCN(CC)C(=O)/C(Cl)=C(\C)OP(=O)(OC)OC,inactive
10,C#C[C@]1(O)CC[C@H]2[C@@H]3CCC4=CC(=O)CC[C@]4(C)[C@H]3CC[C@@]21C,inactive
11,Cc1ccccc1[N+](=O)[O-],inactive
12,C[C@]12CCC(=O)C(O)=C1CC[C@@H]1[C@@H]2CC[C@]2(C)C(=O)CC[C@@H]12,inactive
13,C=CC(=O)OCCO,inactive
14,CCC(CC)Nc1c([N+](=O)[O-])cc(C)c(C)c1[N+](=O)[O-],inactive
15,CC(C)(OOC(C)(C)c1ccccc1)c1ccccc1,inactive
16,Cc1ccc(N)c(N)c1,inactive
17,CCCCC(CC)COC(=O)Cl (stereo not given),inactive
18,Clc1nc(Cl)nc(Cl)n1,inactive
19,Oc1cc(Cl)ccc1Oc1ccc(Cl)cc1Cl,7.08 µM (active) and 23.9 µM (active)
20,Cc1ccc2c(c1N)C(=O)c1ccccc1C2=O,inactive
